IP6K1 inhibitor: blocks human inositol hexakisphosphate kinase 1. Q92551. IP6K1 kinase, ADP-Glo luminescence, 2 h; active compounds read low. activity change, % (series mostly up to about 58 µM). 140,000 compounds, 0.81% hits. AID 1645851; in the data active means activity change below about -25%
Target sequence (Q92551 whole entry, looked up): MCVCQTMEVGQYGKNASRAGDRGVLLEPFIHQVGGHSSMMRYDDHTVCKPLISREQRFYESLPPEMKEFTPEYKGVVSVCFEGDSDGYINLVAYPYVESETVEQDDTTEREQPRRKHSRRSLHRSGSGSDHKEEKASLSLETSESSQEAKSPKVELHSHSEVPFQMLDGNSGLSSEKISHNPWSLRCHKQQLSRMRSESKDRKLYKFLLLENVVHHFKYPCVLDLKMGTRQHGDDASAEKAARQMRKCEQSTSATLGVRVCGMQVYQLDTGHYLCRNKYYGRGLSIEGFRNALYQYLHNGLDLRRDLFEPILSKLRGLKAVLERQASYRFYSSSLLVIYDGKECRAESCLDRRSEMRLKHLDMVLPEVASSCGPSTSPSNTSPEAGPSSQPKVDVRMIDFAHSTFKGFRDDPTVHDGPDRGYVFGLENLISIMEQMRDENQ
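ADP-Glo luminescence measures ADP made by human IP6K1 during a 2 h RT reaction with ATP/IP6 (mix at 1.3 mM/130 uM); top library doses 57.5 and 19.1 uM final.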
KDM5B inh: inhibitors of human KDM5B histone demethylase; Q9UGL1; KDM5B demethylase, FDH-coupled NADH fluorescence (FDH is formaldehyde dehydrogenase); Potency, µM (top dose mostly 57.7 µM), hits mostly inhibitors; 220,000 compounds, 2.6% hits; AID 1347165; further: nearly all actives have a fitted effect of over 70% in size
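qHTS format, multiple compound concentrations. Buffer 50 mM HEPES pH 7.5/0.01% Tween-20; 200 nM KDM5BΔAP final; 10 min compound preincubation; substrate-mix levels 12.5 µM peptide, 25 µM α-KG, 0.25 mM NAD⁺; 30 min RT; ΔRFU.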
HEK293 viab: cell viability loss counter-screen | HEK-293-SNCA-luc viability, GF-AFC fluorescence, 24 h | Potency, µM (series often up to 57.1 µM), hits mostly cytotoxic | 150,000 compounds, 0.12% hits | AID 1671193; further: nearly all actives have a fitted effect of over 30% in size
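Cytotoxicity counterscreen: after 24 h compound treatment of genome-edited SNCA-luciferase HEK-293 cells, live-cell protease substrate GF-AFC read by fluorescence after 30 min; activity scaled between DMSO (0%) and medium-only (-100%), curves Hill-fitted.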
SNCA expr inh: SNCA gene expression inhibition; HEK-293 SNCA-luciferase knock-in, luminescence, 24 h; Potency, µM (doses to about 57.2 µM), most hits filed as inhibitors; 140,000 compounds, 0.17% hits; AID 1671194; further: nearly all actives have a fitted effect of over 45% in size
A number is an active result; i = inactive; ? = inconclusive; nt = not tested or not shown. Shown are actives, neighbours in structure and some others; about 3% of the full set was active somewhere. Unless noted, the call rests on the fitted dose curve; in most records, active means well fitted curve in the direction sought with a large enough effect; inconclusive means small, poorly fitted or top-dose-only effect, or another doubt; inactive means no such curve, though single readings can be large; an effect the other way counts as inactive or inconclusive.

SMILES	IP6K1 inhibitor	KDM5B inh	HEK293 viab	SNCA expr inh
CC1(C(=O)NCc2cccnc2)CCCc2cnc(NCc3ccccc3)nc21 (stereo unspecified)	i	?	i	i
Cn1ncc2c(C(=O)NCc3cccnc3)cc(-c3ccc([S+](C)(=O)[O-])cc3)nc21	i	79µM	i	i
CC(C)c1nc2nccc(-c3ccccc3)n2n1	i	28.2µM	i	i
Cc1ccc(CNC(=O)c2ccc(NC(=O)c3cc4c(=O)[nH]c(C)cn4n3)cc2)cc1	i	3.2µM	i	i
CC(C)=CCC1(CO)CCCN(CC(=O)N2CCCCCC2)C1 (stereo unspecified)	i	i	i	i
COc1ccc(OC)c(NC(=O)CSc2c3c(nc4ccccc24)CCCC3)c1	i	i	?	22.4µM
CCCc1noc(-c2ccn3c(CNC(=O)c4ccccc4OC)nnc3c2)n1	i	3.2µM	i	i
Cn1ncc2c(C(=O)N3CCC(Cc4ccccc4)CC3)cc(-c3ccccc3F)nc21	i	nt	nt	nt
COc1ccccc1Nc1c2c(nc3ccc(NC(=O)c4cccc(OC)c4OC)cc13)CCCC2	i	i	16µM	?
Cc1noc(C)c1-c1cc2cc(CN(C)C)oc2c(NCCc2ccccc2)n1	i	i	i	i
CCOC(=O)CN1CCN(C(=O)CCc2cc3ccc(C)cc3[nH]c2=O)CC1	i	25µM	i	i
O=C(NC1CCOCC1)C1CCCCN1Cc1ccc(-c2cccs2)cc1 (stereo unspecified)	i	nt	i	i
COc1cc2c(cc1OC)C(C[C@H]1CN(S(=O)(=O)c3ccc(F)cc3)CC[C@H]1CC(=O)O)=NCC2	i	i	i	i
O=C(c1ccc(-c2cccs2)cc1)N1CCC(C(=O)N2CCOCC2)CC1	i	nt	nt	nt
Cn1ncc2c(C(=O)NCC#N)cc(-c3ccccc3F)nc21	i	nt	nt	nt
CN1CCN(c2ccc3ncc(Nc4ccc(Cl)c(C(F)(F)F)c4)n3n2)CC1	i	31.6µM	i	?
c1cc(-c2ccnc3nc(C4CCC4)nn23)ccn1	i	28.2µM	i	i
O=C(NCc1ccc(F)cc1F)C1CCN(C(=O)c2ccc(-c3cccs3)cc2)CC1	i	nt	nt	nt
Cn1nccc1-c1cccc(CCOc2cnc3c(ccn3CC(=O)O)c2)c1	i	?	i	i
O=C(NCc1cccnc1)c1nc(-c2ccc(F)cc2)c2ccccn12	i	28µM	i	i
O=C(NCC(F)F)C1CCCN(c2nc3ncccc3o2)C1 (stereo unspecified)	i	28µM	i	i
O=C(C1C2C(=O)N(Cc3ccc(F)cc3)C[C@@]23C=C[C@@H]1O3)N1CCSCC1 (stereo partly specified)	i	i	i	i
O=C(CCCc1ccccc1)N1CCC2(CC1)CC(Cc1nc(C3CC3)no1)CCO2 (stereo unspecified)	i	nt	i	i
CN1C(=O)CC[C@H]1c1cccnc1	i	nt	i	i
c1cc(-c2ccnc3nc(CCC4CCCC4)nn23)ccn1	i	28.2µM	i	i
SMILES	IP6K1 inhibitor	KDM5B inh	HEK293 viab	SNCA expr inh
C=CCn1cc2c3c(cccc31)[C@H](CC(C)C)N[C@H](C(=O)N1CCN(C)CC1)C2	i	22.4µM	i	i
COc1cc2c(cc1OC)C(C[C@H]1CN(S(=O)(=O)c3ccc(Cl)cc3)CC[C@H]1CC(=O)O)=NCC2	i	28µM	i	i
COc1ccccc1CN1Cc2cc(NC(=O)c3ccc(Cl)cc3)ccc2OC(C)C1=O (stereo unspecified)	i	?	i	i
CCOc1ccccc1CN1CCO[C@@H](COC)[C@@H]1c1ccccc1	i	nt	i	i
O=C(Nc1cn[nH]c1-c1nc2ccc(CN3CCOCC3)cc2[nH]1)NC1CC1	i	nt	?	24µM
COc1ccc(-c2cc(C(=O)NCc3ccc4c(c3)OCO4)c3cnn(C)c3n2)cc1	i	nt	nt	nt
CC(C)c1nc2nccc(-c3ccc(F)cc3)n2n1	i	28.2µM	i	i
O=C(O)Cn1ccc2cc(OCCc3cccc(-c4cccc(F)c4)c3)cnc21	i	40µM	i	i
c1cncc(-c2ccnc(NCCCN3CCCc4ccccc43)n2)c1	i	?	i	i
C=CCOc1c(OC)ccc2c1CN(CCOC)C(=O)CCN2CC(O)COc1ccc(OC)cc1 (stereo unspecified)	i	nt	nt	nt
COc1ccc(N(Cc2cc3cc(OC)ccc3[nH]c2=O)C(=O)c2cccc(Cl)c2)cc1	i	i	i	i

Assay outcomes as filed in PubChem.
